Test [1] is described as follows: qHTS assay to identify small molecule antagonists of the estrogen related receptor (ERR) signaling pathway from Tox21 library - cell viability counter screen (AID 1224834). Also: nearly all actives have a fitted effect of over 30% in size. A digest of the protocol:
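CellTiter-Fluor fluorescence, read after 30 min at 37 C, measures viability of ERR cells. Cells plated at 2,000/well and incubated 6 h before pin-tool compound addition, then exposed 17.5 hours at 37 C.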
(In qHTS, concentration-response curves come from the screen itself.)

Test [2] has as its target Luciferin 4-monooxygenase (Photinus pyralis) (UniProt P08659). In words: qHTS assay to identify small molecule inhibitors of firefly luciferase (AID 1224835). Also: nearly all actives have a fitted effect of over 25% in size. Also: potency is read from the fitted curve at half-maximal effect. A digest of the protocol: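 Inhibition of purified Photinus luciferase is measured by luminescence. Substrate levels (D-luciferin, ATP) sit at their KM values. Each compound is tested in a concentration series.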

Test [3] can be described thus: qHTS assay to identify small molecule agonists of the constitutive androstane receptor (CAR) signaling pathway - cell viability counter screen (AID 1224836). Also: series mostly up to about 92 µM; nearly all actives have a fitted effect of over 45% in size. The method in brief: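 Multiplexed viability check: HepG2-CYP2B6-hCAR cells, 15-point compound dosing, 0.75 uM PK11195 final, 23 h at 37 C, CellTiter-Fluor fluorescence.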
Test [4] in a line: qHTS assay to identify small molecule antagonists of the constitutive androstane receptor (CAR) signaling pathway - cell viability counter screen (AID 1224837). Also: series mostly up to about 92 µM; nearly all actives have a fitted effect of over 45% in size. The method in brief:
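Cytotoxicity counter-screen: CellTiter-Fluor fluorescence after 23 h compound exposure (15-point qHTS) in double-stable HepG2-CYP2B6-hCAR cells, with 50 nM CITCO added.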

Test [5] deals with Nuclear receptor subfamily 1 group I member 3 (Homo sapiens) (UniProt Q14994). In words: qHTS assay to identify small molecule antagonists of the constitutive androstane receptor (CAR) signaling pathway (AID 1224838).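 Also: HepG2 cells stably expressing hCAR with CYP2B6 luciferase reporter stimulated by CITCO; nearly all actives have a fitted effect of over 40% in size.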 The method in brief: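 Antagonism measured as luciferase signal (ONE-Glo, 30 min, room temperature) in CAR-stimulated cells: HepG2-CYP2B6-hCAR double-stable line exposed 24 hr at 37 C to compound in a 15-point series plus 50 nM CITCO.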

For test [6] the target is unchanged. In words: qHTS assay to identify small molecule agonists of the constitutive androstane receptor (CAR) signaling pathway (AID 1224839).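 Also: HepG2 cells stably carrying human CAR and a CYP2B6 luciferase reporter; series mostly up to about 92 µM; nearly all actives have a fitted effect of over 15% in size.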 A digest of the protocol: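 Using human hepatoma HepG2 cells engineered with hCAR and a CYP2B6-2.2kb reporter, 15-concentration compound series were incubated 24 h alongside PK11195 at 0.75 uM final, with luminescence quantified afterwards.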

Test [7] is described as follows: qHTS assay to identify small molecule antagonists of the estrogen related receptor signaling pathway with the pleiotropic PPARgamma coactivator (PGC) from Tox21 10K library - cell viability counter screen (AID 1224840; active = well fitted cell-killing curve with a large enough effect in the repeat runs, not every such curve was filed as active; also: nearly all actives have a fitted effect of over 40% in size). A digest of the protocol:
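Counter-screen for cytotoxicity: after 17.5 h compound exposure at 37 C, CellTiter-Fluor reagent added to PGC/ERR cells for 30 min and fluorescence read. Cells were seeded at 2,000 per well 6 h before dosing.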

Test [8] can be described thus: qHTS assay to identify small molecule antagonists of the estrogen related receptor signaling pathway with the pleiotropic PPARgamma coactivator (PGC) from Tox21 10K library (AID 1224841; call rule not given here; also: series mostly up to about 92 µM; actives are mostly falling curves and most rising ones were filed inactive; nearly all actives have a fitted effect of over 50% in size). The method in brief:
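Luminescence (One-Glo, 30 min at room temperature) after 18 h compound treatment at 37 C of PGC/ERR reporter cells plated at 2,000 cells/well and settled 6 h beforehand.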

A short description of test [9]: qHTS assay to identify small molecule agonists of the estrogen related receptor signaling pathway with the pleiotropic PPARgamma coactivator (PGC) from Tox21 10K library (AID 1224842). Also: nearly all actives have a fitted effect of over 15% in size. The method in brief: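 Luminescence from One-Glo (30 min, room temperature) measured after PGC/ERR cells had 18 h at 37 C with pinned compound (23 nL in DMSO). Cells had been seeded at 2,000 per well and pre-incubated 6 h.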

The source of these data is PubChem BioAssay (Tox21).

Records with an inconclusive call do not appear. Activity calls are given as the source filed them. Unless noted, calls follow the shape of the dose curve; as a rule, active = well fitted curve in the direction sought with a large enough effect in the repeat runs; inconclusive = weak or mixed curves; inactive = no such curve, though single readings can be large; an effect the other way counts as inactive or inconclusive.

Sequence of Nuclear receptor subfamily 1 group I member 3 (Homo sapiens) (Q14994 whole entry, looked up): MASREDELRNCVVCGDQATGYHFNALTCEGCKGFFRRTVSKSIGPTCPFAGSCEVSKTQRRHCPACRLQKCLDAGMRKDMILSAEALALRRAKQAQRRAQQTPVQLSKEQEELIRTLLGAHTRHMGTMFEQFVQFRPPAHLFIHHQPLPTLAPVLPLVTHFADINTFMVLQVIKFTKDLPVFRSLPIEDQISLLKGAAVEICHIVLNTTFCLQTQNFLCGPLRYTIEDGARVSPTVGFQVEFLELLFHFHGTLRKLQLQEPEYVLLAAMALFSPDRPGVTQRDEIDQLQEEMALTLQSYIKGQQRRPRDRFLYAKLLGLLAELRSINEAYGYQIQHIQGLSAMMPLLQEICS
Sequence of Luciferin 4-monooxygenase (Photinus pyralis) (P08659 whole entry, looked up): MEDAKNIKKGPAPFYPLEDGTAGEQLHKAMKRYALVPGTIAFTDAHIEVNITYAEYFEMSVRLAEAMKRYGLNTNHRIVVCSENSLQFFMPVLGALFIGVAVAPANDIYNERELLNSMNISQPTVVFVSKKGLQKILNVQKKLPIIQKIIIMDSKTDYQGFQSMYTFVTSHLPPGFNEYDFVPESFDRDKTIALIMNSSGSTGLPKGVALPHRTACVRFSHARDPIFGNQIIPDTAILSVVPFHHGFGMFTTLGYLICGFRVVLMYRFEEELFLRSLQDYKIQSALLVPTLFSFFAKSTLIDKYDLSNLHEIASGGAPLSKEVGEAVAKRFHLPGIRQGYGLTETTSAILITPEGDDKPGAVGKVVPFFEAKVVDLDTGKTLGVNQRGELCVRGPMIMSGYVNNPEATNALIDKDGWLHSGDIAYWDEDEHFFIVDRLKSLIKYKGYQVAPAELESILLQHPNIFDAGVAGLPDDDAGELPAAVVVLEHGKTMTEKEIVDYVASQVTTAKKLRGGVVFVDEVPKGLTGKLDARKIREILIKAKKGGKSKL

For `COC(=O)c1cccnc1`, the Potency entry in test [1], in test [2], in test [3], in test [4], in test [6] and in test [7] was “inactive” in each case. Besides, the Potency result in test [8] was “inactive”. The compound was called inactive in test [5] and in [9].

For the compound `COC(=O)CCCC(=O)OC`, the Potency entry in test [1], in [2], in test [3], in test [4], in [6] and in test [7] was “inactive” each time. The call in [5] was inactive.

On to `C[Si]1(C)O[Si](C)(C)O[Si](C)(C)O[Si](C)(C)O1`, for which the Potency entry in test [1], in test [2], in [3], in test [4], in test [6] and in [7] was “inactive” in each case. Further, the compound was classed as inactive in test [5].

Turning to `CCCCC(C=O)CC` (centres undefined), the Potency entry in [1], in [2], in test [3], in [4], in [6] and in test [7] was “inactive” in each case. Also, in test [5], the outcome was inactive.

For `CC1(C)NC(=O)NC1=O`, the Potency result in test [1], in [2], in test [3], in test [4], in test [6] and in test [7] was “inactive” throughout. The Potency result in [8] is “inactive”. Further, the compound was called inactive in test [5] and in test [9].

Take `CC(C)OC(=O)COc1ccc(Cl)cc1Cl`: the Potency result in [1], in test [3], in test [4], in test [6] and in test [7] was “inactive” throughout. The Potency in [2] was 35 µM (active). The result in test [5] was inactive.

In the case of `COc1ccc([N+](=O)[O-])cc1N`, the Potency entry in test [1], in test [2], in test [3], in [4], in [6] and in [7] was “inactive” each time. Moreover, the call in test [5] was inactive.

As to `CC(=O)c1ccc(O)cc1`, the Potency result in test [1], in test [2], in test [3], in [4], in test [6] and in test [7] was “inactive” each time. The result in test [5] was inactive.

As for `COCCOC(=O)c1ccccc1C(=O)OCCOC`, the Potency entry in [1], in test [2], in test [3], in [4], in test [6] and in test [7] was “inactive” in each case. The result in test [5] was inactive.

On to `O=C(O)c1ccc(S(=O)(=O)N(Cl)Cl)cc1`, for which the Potency entry in test [1], in test [2], in test [3], in test [4], in [6] and in [7] was “inactive” throughout. Further, the compound was called inactive in [5].

`CC1(C)OC[C@@H]2O[C@@]3(C(=O)O)OC(C)(C)O[C@H]3[C@@H]2O1`: the Potency result in test [1], in test [2], in [3], in test [4], in test [6] and in test [7] was “inactive” in each case. For the same compound, the call in test [5] was inactive.

Turning to `CCNc1cccc(C)c1`, the Potency entry in test [1], in test [2], in test [3], in [4], in test [6] and in test [7] was “inactive” in each case. Also, the Potency result in test [8] is “inactive”. Moreover, the compound was classed as inactive in test [5] and in [9].

For the compound `CCCCCCO`, the Potency result in test [1], in test [2], in test [3], in test [4], in test [6] and in [7] was “inactive” in each case. Besides, in test [5], the call was inactive.

For the compound `CN(C)c1ccc(O)c2c1C[C@H]1C[C@H]3[C@H](N(C)C)C(=O)C(C(N)=O)=C(O)[C@@]3(O)C(=O)C1=C2O`, the Potency result in test [2], in [3], in test [4], in [6] and in test [7] was “inactive” each time. Moreover, in test [5], the outcome was inactive.

With `Brc1ccc(Br)c(Br)c1`, the Potency result in test [1], in [2], in test [3], in test [4] and in test [7] was “inactive” in each case.

In the case of `CC(C)c1cccc(C(C)C)c1`, the Potency entry in test [1], in test [2], in test [3], in test [4], in test [7] and in test [8] was “inactive” in each case. In addition, the compound was classed as inactive in test [9].

For `C=C(C)C(=O)OCC(C)C`, the Potency result in test [1], in test [2], in test [3], in test [4] and in test [7] was “inactive” in each case.

Take `N#Cc1ccccc1`: the Potency entry in test [1], in test [2], in test [3], in test [4], in test [6] and in test [7] was “inactive” throughout. Also, the Potency result in test [8] is “inactive”. In addition, the compound was classed as inactive in test [5] and in test [9].

For `C=CC[N+](C)(C)CC=C`, the Potency result in [1], in [2], in test [3], in [4] and in [7] was “inactive” in each case.

Turning to `C=C(C)[C@H]1CC=C(C)C(=O)C1`, the Potency result in test [1], in [2], in test [3], in test [4] and in test [7] was “inactive” in each case.

On to `c1ccc2c(c1)Cc1ccccc1-2`, for which the Potency entry in test [1], in test [2], in test [3], in test [4] and in [7] was “inactive” in each case.

Turning to `CN1C(=O)CC[C@H]1c1cccnc1`, the Potency result in test [2], in test [3], in [4], in test [6] and in [7] was “inactive” throughout. Besides, the result in test [5] was inactive.

With `C[C@]12CCC(=O)C=C1CC[C@@H]1[C@@H]2[C@@H](O)C[C@@]2(C)[C@H]1CC[C@]2(O)C(=O)CO`, the Potency entry in [1], in test [2], in test [3], in [4], in [6] and in test [7] was “inactive” throughout.

`CC(=O)OCc1ccco1`: the Potency result in test [1], in test [2], in test [3], in test [4], in [6] and in [7] was “inactive” throughout. Also, in test [8], the Potency entry was “inactive”. The result in test [5] and in test [9] was inactive.

For the compound `CNC(=O)Oc1ccc2c(c1)[C@]1(C)CCN(C)[C@@H]1N2C`, the Potency entry in test [2], in [3], in test [4], in [6] and in test [7] was “inactive” in each case. Moreover, the result in test [5] was inactive.

`CC1(C)CC(N)CC(C)(CN)C1` (centres undefined): the Potency result in test [1], in test [2], in test [3], in [4] and in test [7] was “inactive” throughout.

As to `Cc1ccc(C(C)C)c(O)c1`, the Potency entry in test [1], in test [2], in test [3], in [4], in test [7] and in test [8] was “inactive” each time. In addition, the compound was classed as inactive in test [5] and in test [9].
